This is a sample that favours compounds with a hit; in the whole collection about 19% have one here.
IL1B secr inh: inhibitors of inflammasome signaling (IL-1 beta secretion) | THP-1 LPS/ATP IL-1B secretion, AlphaLISA, 16 h; hits give low values | activity change, % at 57.5 µM | actives 4.7% (n = 360,000) | AID 743279; in the data active = activity change below about -50%; inconclusive = mostly about -30% to -49%
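THP-1 cells pretreated 1 hr with compounds (up to 57.5 uM final), then stimulated with LPS (250 ng/mL final) plus ATP (1.25 mM final); secreted IL-1B measured by AlphaLISA after 16 hr, decreased signal indicating inhibition.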
MCF10A rereplic: induces DNA re-replication in MCF 10a normal breast cells | actives 2.9% (n = 350,000) | AID 624296 | MCF 10A DNA re-replication, Hoechst nuclear intensity, 48 h | Potency, µM (titrated, usually from 46.1 µM), actives largely listed as activators; note: nearly all actives have a fitted effect of over 50% in size
BCR signal inh: chronic active BCR signaling inhibition; actives 0.05% (n = 340,000); Potency, µM (top dose mostly 46.1 µM), most hits filed as inhibitors; AID 493014; ABC-DLBCL IkBa-CBG/CBR reporter, luminescence ratio, 4 h; active = well fitted inhibition curve with a large enough effect in the signal ratio, with a control signal flat, not every such curve was filed as active; inconclusive = small, poorly fitted or top-dose-only effect, or effect the other way, or a change in a side signal; the % refers to the signal ratio
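Compounds up to 46 uM were incubated four hours with TMD8 cells whose green CBG68 luciferase is fused to IkappaBalpha; red CBR luminescence normalised the signal, and concentration-effect curves were fitted to fusion, red and ratio data.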
SW480 rereplic: DNA re-replication induction in SW480 cells; SW480 DNA re-replication, Hoechst DNA content imaging, 48 h; Potency, µM (titrated, usually from 46.1 µM), actives largely listed as activators; actives 1.8% (n = 340,000); note: nearly all actives have a fitted effect of over 55% in size
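Hoechst fluorescence of nuclei (405 nm excitation, 500-530 nm emission) measured by plate-scanning imager after 48 hr compound exposure at 37 C; re-replication scored as increased number of nuclei with elevated intensity.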
DT40 TDP1 CPT: DT40-hTDP1 cell growth loss with CPT; chicken DT40 Tdp1-/-;hTDP1 cells + 20 nM CPT, ATP luminescence, 48 h; Potency, µM (titrated, usually from 46.2 µM), usual class: inhibitors; actives 12% (n = 420,000); note: nearly all actives have a fitted effect of over 55% in size
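Chicken DT40 Tdp1-/- cells stably complemented with human TDP1 were seeded at 400 cells/well in medium containing 20 nM camptothecin, exposed to pin-transferred compounds, and grown at 37 °C for at least 48 hr. Viability was read as ATP luminescence.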
TDP1 cell noCPT: qHTS for Inhibitors of human tyrosyl-DNA phosphodiesterase 1 (TDP1): qHTS in cells in absence of CPT | DT40 Tdp1-/- hTDP1 cells, no CPT, ATP luminescence, 48 h | Potency, µM (titrated, usually from 46.2 µM), most hits filed as inhibitors | actives 15% (n = 420,000) | AID 686978, 2013; note: nearly all actives have a fitted effect of over 55% in size
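Compound effects on proliferation are scored in DT40 Tdp1-/-;hTDP1 cells in the absence of CPT. ATP levels (CellTiter-Glo luminescence) are recorded after a ≥48 hr, 37 °C incubation.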
Of the large screens only hits and unclear results are named; the others gave an inactive call. Unless noted, calls come from the whole dose curve; as a rule, active = well fitted curve in the direction sought with a large enough effect; inconclusive = small, poorly fitted or top-dose-only effect, or another doubt; inactive = no such curve, though single readings can be large; an effect the other way counts as inactive or inconclusive.

CN(Cc1ccccc1)C(=O)c1ccc(NC(=O)Cc2ccc(NC(=O)C3CCN(S(=O)(=O)c4cccc([N+](=O)[O-])c4)CC3)cc2)cc1	DT40 TDP1 CPT 13µM, TDP1 cell noCPT inconclusive (no result: BCR signal inh)
COc1ncccc1-c1nnn(-c2ccc(Cl)nc2)n1	none
COc1cccc(NC(=O)c2ccc(CN3CCOCC3)cc2)c1	BCR signal inh inconclusive, TDP1 cell noCPT inconclusive
Cc1ccc(NS(=O)(=O)c2ccc(-n3cccn3)cc2)cc1C	DT40 TDP1 CPT inconclusive, TDP1 cell noCPT inconclusive
Cc1ccccc1C(=O)Nc1cc(C(F)(F)F)ccc1-n1cncn1	none
O=S1(=O)C=C(Sc2nc3ccccc3s2)c2ccccc21	IL1B secr inh -66, MCF10A rereplic 2.9µM, BCR signal inh inconclusive, SW480 rereplic inconclusive, DT40 TDP1 CPT 0.82µM, TDP1 cell noCPT 0.65µM
COc1ccc(C)cc1N(CC(=O)N1CCc2ccccc2C1)S(C)(=O)=O	none
COc1ccc(C(=O)C[C@@H]2OC[C@H](Cc3ccccc3)N2S(=O)(=O)c2ccc(C)cc2)cc1OC	DT40 TDP1 CPT inconclusive, TDP1 cell noCPT inconclusive (no result: MCF10A rereplic, BCR signal inh, SW480 rereplic)
O=C(CC1Oc2ccccc2NC1=O)NCc1ccccc1 (configuration not stated)	DT40 TDP1 CPT inconclusive
Cc1nn(CC(=O)Nc2cc(F)ccc2F)c(=O)c2cccn12	none (no result: IL1B secr inh, MCF10A rereplic, BCR signal inh, SW480 rereplic)
CCn1c(/C=C/c2ccccc2)nc2ccccc2c1=O	BCR signal inh inconclusive, DT40 TDP1 CPT inconclusive, TDP1 cell noCPT inconclusive
CCC(=O)N(CCC(Cc1ccccc1)c1ccco1)Cc1ccco1 (configuration not stated)	BCR signal inh inconclusive, DT40 TDP1 CPT 18.4µM, TDP1 cell noCPT 14.6µM
Cc1ccc(-c2cnc(NC(=O)c3cccc(Br)c3)s2)c(C)c1	IL1B secr inh -58.1, SW480 rereplic inconclusive, DT40 TDP1 CPT inconclusive, TDP1 cell noCPT inconclusive
CN(C)C(=O)C(OC(=O)c1ccc2c(c1)CCCC2)c1ccccc1 (configuration not stated)	DT40 TDP1 CPT inconclusive, TDP1 cell noCPT 21µM
c1ccc(CN2CCN(c3nc(-c4ccccn4)nc4ccccc34)CC2)cc1	BCR signal inh inconclusive
COc1ccc(/C=C2\SC(=S)N(CCC(=O)Nc3ccc(O)cc3)C2=O)cc1	MCF10A rereplic inconclusive, BCR signal inh inconclusive
N#Cc1ccc(NC(=S)N2CCC3CC2c2cc(-c4ccc5c(c4)OCO5)ccc23)cc1 (configuration not stated)	DT40 TDP1 CPT inconclusive, TDP1 cell noCPT inconclusive (no result: MCF10A rereplic, BCR signal inh, SW480 rereplic)
O=C(NCc1ccc(F)cc1)c1cc2c(=O)n3ccccc3nc2s1	DT40 TDP1 CPT inconclusive (no result: IL1B secr inh, MCF10A rereplic, BCR signal inh, SW480 rereplic)
O=C(N/N=C/c1cccc([N+](=O)[O-])c1)c1cc2ccccc2o1	MCF10A rereplic inconclusive, SW480 rereplic inconclusive, DT40 TDP1 CPT inconclusive, TDP1 cell noCPT 23µM
CCOc1cc(/C=N/NC(=O)Cn2nc([N+](=O)[O-])cc2C)cc(Br)c1OCc1ccccc1F	SW480 rereplic inconclusive, DT40 TDP1 CPT 21µM, TDP1 cell noCPT inconclusive
COC(=O)c1ccc(C(NC(=O)OCc2ccccc2)/C(C)=C/[C@@H](C)C(=O)NCc2ccc(-c3ccccc3)cc2)cc1 (some centres not stated)	DT40 TDP1 CPT inconclusive, TDP1 cell noCPT inconclusive
CCc1ccc(S(=O)(=O)NCc2nc3cccnc3n2Cc2ccccc2Cl)cc1	DT40 TDP1 CPT inconclusive, TDP1 cell noCPT 15µM (no result: IL1B secr inh, MCF10A rereplic, BCR signal inh, SW480 rereplic)
COc1ccc(NS(=O)(=O)c2ccc(N3CCOCC3)c(NC(=O)c3ccc(OC)cc3)c2)cc1	DT40 TDP1 CPT 16.4µM, TDP1 cell noCPT 16.4µM
COc1ccc(C2=CCN3CCCCC3C2)c(-c2ccc(OC)c(OC)c2)c1 (configuration not stated)	MCF10A rereplic 8.2µM, BCR signal inh inconclusive, DT40 TDP1 CPT inconclusive, TDP1 cell noCPT inconclusive
COc1ccc(CN2C(=O)CN(S(C)(=O)=O)CC2(C)C(=O)NCc2ccccc2)cc1OC (configuration not stated)	none (no result: MCF10A rereplic, BCR signal inh, SW480 rereplic)
COc1cc(C2c3cc4c(cc3OC(Nc3ccc(C(=O)O)cc3)C2C)OCO4)cc(OC)c1OC (configuration not stated)	MCF10A rereplic 1.3µM, SW480 rereplic 0.65µM, DT40 TDP1 CPT 1.3µM, TDP1 cell noCPT 1.2µM (no result: BCR signal inh)
CCOC(=O)c1ccc(NC(=S)N2CCSC2c2ccc(Cl)cc2)cc1 (configuration not stated)	MCF10A rereplic inconclusive, BCR signal inh inconclusive, DT40 TDP1 CPT inconclusive, TDP1 cell noCPT 16.4µM
Cc1nc2cnc(N(C)C)nc2n(C2CC2)c1=O	none (no result: IL1B secr inh, MCF10A rereplic, BCR signal inh, SW480 rereplic)

Screens: PubChem BioAssay, National Center for Advancing Translational Sciences (NCATS)
